Source: PubChem (Pan Lab, Icahn School of Medicine at Mount Sinai)
The sample as a whole holds a higher share of hits than the screen did.
RBX1-CUL1 inh: blocks human RBX1-Cullin-1 di-ubiquitin formation; in vitro K48 di-Ub FRET, acceptor:donor ratio, 45 min; inhibition, % at 10 µM; actives 0.6% (n = 140,000); in the data active = inhibition above about 25%
Target sequence (P62877 whole entry, looked up): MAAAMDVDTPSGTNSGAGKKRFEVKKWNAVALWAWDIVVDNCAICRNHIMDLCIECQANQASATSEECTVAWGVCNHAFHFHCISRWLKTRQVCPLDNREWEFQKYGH
Target sequence (Q13616 whole entry, looked up): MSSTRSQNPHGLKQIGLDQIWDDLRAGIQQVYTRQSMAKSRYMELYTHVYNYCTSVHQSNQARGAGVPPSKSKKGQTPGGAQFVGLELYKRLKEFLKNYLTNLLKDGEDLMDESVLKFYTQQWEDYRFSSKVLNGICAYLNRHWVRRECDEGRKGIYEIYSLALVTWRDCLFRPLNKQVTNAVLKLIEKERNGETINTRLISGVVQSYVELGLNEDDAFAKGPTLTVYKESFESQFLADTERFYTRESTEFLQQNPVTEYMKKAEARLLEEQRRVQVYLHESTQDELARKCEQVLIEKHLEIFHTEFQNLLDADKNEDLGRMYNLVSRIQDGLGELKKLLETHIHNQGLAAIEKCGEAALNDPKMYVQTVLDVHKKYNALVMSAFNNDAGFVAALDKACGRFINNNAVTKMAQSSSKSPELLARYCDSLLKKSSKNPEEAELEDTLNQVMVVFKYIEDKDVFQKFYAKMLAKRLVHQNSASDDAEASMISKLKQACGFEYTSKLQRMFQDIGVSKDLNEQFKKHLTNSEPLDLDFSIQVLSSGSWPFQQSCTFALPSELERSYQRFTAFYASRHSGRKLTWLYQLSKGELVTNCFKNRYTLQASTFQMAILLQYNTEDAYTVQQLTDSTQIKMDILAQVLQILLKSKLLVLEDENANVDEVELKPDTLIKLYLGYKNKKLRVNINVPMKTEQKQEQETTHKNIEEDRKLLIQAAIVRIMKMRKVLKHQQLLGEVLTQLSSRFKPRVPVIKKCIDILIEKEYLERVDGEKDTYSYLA
Active calls of the source: *.

SMILES | RBX1-CUL1 inh
O=C1C(=O)N(c2nnc(SCc3ccccc3)s2)C(c2cccs2)C1C(=O)c1cc2ccccc2o1 (stereo not given) | 2
Nc1c(C(=O)c2ccccc2)sc2nc(-c3ccccc3)ccc12 | -3
O=C1C2=CC(C=NCC(O)CO)C(=O)N2c2ccccc21 (stereo not given) | 25*
CCOc1cc(/C=C2/C(=O)NN(c3ccc(F)cc3)C2=O)ccc1OC(C)C | 5
CCN(CC)CCNC(=O)c1ccccc1NC(=O)NC1CCCCC1 | 2
CC(=O)OC1CC[C@](C)(C2CC[C@]3(C)C(C(C)CCCC(C)C)CCC3C2C(=O)O)C(=O)C1 (stereo not given in full) | -1
Nc1c(C(=O)Nc2c(Cl)cccc2Cl)sc2nc3c(cc12)CCCCC3 | 2
CCCCCCCC(=O)N=C1C(=O)N(c2ccccc2)N(C)C1C (stereo not given) | 11
CSC1=N/C(=C\c2ccc(C(=O)O)cc2)C(=O)S1 | 50*
COc1ccc(N2CC(=O)N(c3ccc(OC)cc3)CC2=O)cc1 | -5
O=C(O)CSc1cc(NS(=O)(=O)c2ccc3ccccc3c2)c2ccccc2c1O | 89*
CN(C)c1ncccc1CNC1CCN(c2ccc3c(c2)OCO3)CC1 | 2
Cc1c(N=NC2C(=O)N(c3ccccc3)N=C2N)c(=O)n(-c2ccccc2)n1C (stereo not given) | -5
CCOC(=O)C1=C(C)N=c2s/c(=C\c3ccc(Cl)cc3)c(=O)n2C1c1ccc(C(C)C)cc1 (stereo not given) | 5
CCS(=O)(=O)c1ncc(CN(C)CC(O)c2ccccc2)n1CCOC (stereo not given) | 10
COc1cccc(/C=N\Nc2nccs2)c1OC | -5
Cc1ccc(N2C(=O)C(=O)N=C(Cl)C2Cl)cc1 (stereo not given) | 5
O=C(Cn1nnnc1CN1CCc2ccccc2C1)N1CCCC1 | 0
CCN(C)c1ccc(C=C2C(=O)N(C)C(=O)N(C)C2=O)cc1 | 1
Cc1cc(OC(=O)c2ccc(=O)oc2)cc(C)c1Cl | 11
CCN(CC)c1ccc(-c2ccccc2)cc1NC(=O)C(C)(C)C | 0
CCCN1C(=O)/C(=C\c2ccc(-c3cc(C(=O)O)ccc3C)o2)C(=O)N(c2ccccc2)C1=S | 45*
N#CC1C(=N)Oc2n[nH]c(-c3ccccc3Cl)c2C1c1ccccc1 (stereo not given) | -4
C=CCCC(=O)N1CCC(n2nccc2NC(=O)Nc2ccccc2Cl)CC1 | -9
COc1ccc(-c2cc(CC#N)n(-c3ccccc3)n2)cc1 | -1
SMILES | RBX1-CUL1 inh
COc1cc(C2c3c(n[nH]c3-c3cccc4ccccc34)OC(=N)C2C#N)cc(OC)c1OC (stereo not given) | 12
CNCc1cc(Br)ccc1OC | 3
COC(=O)C1CCCCN1C(=O)c1c(OC)cc(=O)n2c1CCN(Cc1cccc(OC)c1)CC2 (stereo not given) | -5
CC(=O)NC1=NC(=O)/C(=C/c2sccc2C)S1 | 2
C/C=C/CN1N=C(C)C(C)n2c1nc1c2c(=O)n(C/C=C/C)c(=O)n1C (stereo not given) | 12
CN(C)c1ccc(C2C(C(=O)c3ccccc3)C(=O)C(=O)N2c2ccc(Cl)cc2)cc1 (stereo not given) | -2
CCN=C1CC=C(Br)C=C(C(=O)/C=C/c2cccc(Cl)c2Cl)C1=O | 22
O=C(CSc1nc2ccccc2nc1SCC(=O)c1ccccc1)c1ccccc1 | -4
O=C1c2ccccc2C(=O)N1CC#Cc1ccccc1 | -7
CCN=C1CC=CC=C(C(=O)/C=C/c2ccc(C#N)cc2)C1=O | -2
CCNS(=O)(=O)c1ccc(NC(=O)Cc2cccs2)cc1 | 7
CCOC(=O)c1cccc(-n2c(C)cc(C=C3C(=O)N(C)C(=O)N(C)C3=O)c2C)c1 | 4
CCCCCCN1C(=O)C2=C(c3cc(O)cc(O)c3)N(CCCCCC)C(=O)C2=C1c1cc(O)cc(O)c1 | 46*
COCCCC1CCN(Cc2nc(C3CC3)no2)CC1 | 4
COc1cc(Cl)cc(/C=C2/C(=O)NN(c3ccc(F)c(Cl)c3)C2=O)c1O | 94*
O=C(C[n+]1ccc(-c2ccccc2)cc1)c1ccccc1 | -1
O=C1c2ccccc2-c2c1c(O)c(O)c(-c1ccccc1)c2-c1ccccc1 | 102*
CC(=O)c1sc(N2C(=O)C(=O)C(C(=O)c3cc4ccccc4o3)C2c2ccc(O)cc2)nc1C (stereo not given) | 11
CCOC(=O)c1ccc(N2NC(=O)/C(=C/c3cccc(OC(=O)c4cccs4)c3)C2=O)cc1 | 67*
O=C(Nc1cc(Cl)c(O)c(Cl)c1)c1ccc(NC(=O)c2ccco2)cc1 | 0
COc1ccccc1/C=C1/C(=O)NN(c2ccc(Br)cc2)C1=O | 3
O=C1C(Cc2cc(Br)cc(Br)c2O)=NC(=S)N1c1ccc(Cl)cc1 | 100*
O=C(Nc1ccc2nc(SCC(=O)N3CCCC3)sc2c1)c1cccc(Cl)c1 | -2
O=C(NCc1cc2ccccc2[nH]1)c1cccc(COc2ccc(Cl)cc2)c1 | 3
COc1ccc2c(c1O)SC(=O)C2 | 106*
SMILES | RBX1-CUL1 inh
Cc1ccc(N2NC(=O)/C(=C/c3ccc(F)cc3)C2=O)cc1C | 78*
O=C1SC(SCc2ccccc2Cl)=N/C1=C\c1ccc(C(=O)O)cc1 | 54*
CN(C)c1ccc(/C=C/C(=O)c2ccc3c4c(cccc24)CC3)cc1 | 4
CCOC(=O)C1C(C)=NC(=O)NC1c1cc(OCC)c(O)c(Br)c1Cl (stereo not given) | 7
O=C(c1ccc(Cl)cc1)N1CCN(Cc2cccc(F)c2)CC1 | -2
N#Cc1c(N)nc2[nH]c(=O)[nH]c(=O)c2c1C#N | 7
O=C1NN(c2ccc(I)cc2)C(=O)/C1=C\c1ccc(-c2cccc(C(=O)O)c2)o1 | 33*
CCOC(=O)N1CCN(CCSC)CC1 | -11
O=C(Nc1cccc(O)c1)c1nn2c(C(F)(F)F)cc(-c3ccc(Br)cc3)nc2c1Cl | -1
Cc1[nH]c2ccc(CNC(=O)C3CCCN(C(N)=O)C3)cc2c1C (stereo not given) | 7
O=C1C=CC(Br)=CC(C(=O)/C=C/c2ccc(F)cc2)C1=O (stereo not given) | 11
COCCCn1c(CN2CCCC(C(C)=O)C2)cnc1S(C)(=O)=O (stereo not given) | 4
CN1C(=O)C(Cc2ccc(Br)s2)=NC1=S | 7
CCOc1ccccc1C(c1c(C)[nH]n(-c2ccccc2)c1=O)c1c(C)[nH]n(-c2ccccc2)c1=O | 46*
COc1cc(/C=C2/C(=O)N(c3cccc(Cl)c3)N=C2C)ccc1OC(=O)c1cccs1 | -9
Cc1cccc(C(=O)NC(NC(=S)Nc2cccc(C(=O)O)c2)C(Cl)(Cl)Cl)c1 (stereo not given) | 2
CCc1ccc(NC(=O)c2c(CC)noc2C)cc1 | 0
COc1ccc(/C=C2\C(=O)NN(c3ccc(Cl)cc3)C2=O)cc1OC | 19
Cc1ccccc1N1C(=O)C(=Cc2ccc(N3CCOCC3)cc2)C(=O)N(c2ccccc2C)C1=S | -3
CN=C1CC=CC=C(c2ccn(C)n2)C1=O | -5
CC1C(=NC(=O)c2ccccc2NC(=O)c2ccc(Cl)cc2)C(=O)N(c2ccccc2)N1C (stereo not given) | -1
CCCCOc1ccc(C(=O)C2C(=O)C(=O)N(Cc3cccnc3)C2c2ccc(C)cc2)cc1C (stereo not given) | 9
O=c1c(Cl)cc(Cl)nn1-c1ccccc1 | -8
COc1ccc(/C=C2\C(=O)NN(c3ccc(F)cc3)C2=O)cc1 | -4
O=C1NN(c2cccc(F)c2)C(=O)/C1=C\c1cccc(OC(=O)c2cccs2)c1 | 27*
N#CC1C=C(C(=O)O)C(=O)N=C1SCc1ccccc1Cl (stereo not given) | 73*
